Consider five compounds from PubChem BioAssay.

Calls of active or inactive are those of the source.

Assay [1] concerns PRMT1 (protein arginine N-methyltransferase 1). Description: PRMT1 binders on small-molecule microarrays, primary screen, biochemical, small-molecule microarray, 635 nm fluorescence (AID 1088).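 Note: binding of Prmt1 protein to compounds spotted on small-molecule microarray slides.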 The following applies: small-molecule microarray binding, higher = more signal.
A short description of assay [2]: yeast growth modulation, basal conditions, primary screen, YJM789 clinical isolate, OD600, 24 h (AID 1089).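 Note: growth of clinical yeast isolate S. cerevisiae YJM 789 seeded 1000 cells per well; test concentration not given here.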 The following applies: S. cerevisiae YJM789 growth, higher = more signal, called active from +8 up or from −8 down.
Assay [3] can be described thus: fission yeast growth modulation, primary screen, strain 972, OD600, 24 h, no modulator (AID 1090).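 Note: basal condition with compound alone and no growth modifier present; test concentration not given here.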 The following applies: S. pombe 972 growth, higher = more signal, called active from +8 up or from −8 down.
The nature of assay [4]: S. cerevisiae growth modulation with rapamycin, primary screen, strain BY4716, OD600, 96 h (AID 1091). Note: test concentration not given here. The following applies: higher = more signal, called active from +8 up or from −8 down.
Assay [5] has as its target Torsin-1A-interacting protein 2 (Homo sapiens) (UniProt Q8NFQ8). The assay can be described thus: LULL1 binders on small-molecule microarray, primary screen, cell lysate, human LULL1 lysate, 635/667 nm fluorescence (AID 1092).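 Note: probe is lysate of COS7 cells overexpressing human LULL1; score merges per-feature 667 nm fluorescence with signal-to-noise.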 The following applies: hLULL1 lysate binding, 635 nm fluorescence, higher = more signal.
Assay [6] is described as follows: E. coli growth modulation, two-sided OD650, primary screen, E. coli filamentation project, strain DRC41, 24 h (AID 1093).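 Note: MC1000 strain lacking acrAB efflux and sulA so SOS filamentation is blocked; test concentration not given here.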 The following applies: OD650, 24 h, higher = more signal, called active from +8 up or from −8 down.
A short description of assay [7]: small-molecule microarray binders of probe aLefty2, primary screen, biochemical, biotinylated probe, 635/667 nm fluorescence (AID 1094).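 Note: score merges spot fluorescence near 667 nm with spot signal-to-noise ratio.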 The following applies: higher = more signal.
For assay [8], the system named is Noggin (protein binding on small-molecule microarray). Description: Noggin binders on small-molecule microarray, primary screen, biochemical, 635/667 nm fluorescence (AID 1095).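 Note: score merges 667 nm feature fluorescence with signal to noise over triplicate slides.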 The following applies: 635 nm fluorescence, higher = more signal.
Assay [9] has as its target Neurogenic locus notch homolog protein 3 (Homo sapiens) (UniProt Q9UM47). The assay can be described thus: NOTCH3 binders on small-molecule microarray, primary screen, biochemical, 635/667 nm fluorescence (AID 1096). The following applies: NOTCH3 binding, 635 nm fluorescence, higher = more signal.
Assay [10] is described as follows: small-molecule microarray binders of probe aEGFR, primary screen, biochemical, biotinylated probe, 635/667 nm fluorescence (AID 1097).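 Note: probe is a biotinylated anti-EGFR antibody binding compounds printed on slides; score combines fluorescence near 667 nm and signal to noise of each spot.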 The following applies: higher = more signal.
Assay [11] concerns Plasmodium falciparum Sir2 (PF13_0152, Sir2A). Description: pfSir2 binders on small-molecule microarrays, primary screen, biochemical, small-molecule microarray, 635 nm fluorescence (AID 1098).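 Note: score merges spot fluorescence intensity with its signal-to-noise ratio.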 The following applies: small-molecule microarray binding, fluorescence 635 nm; higher = more signal.
A short description of assay [12]: small-molecule microarray binders of probe aDKK1, primary screen, biochemical, biotinylated probe, 635/667 nm fluorescence (AID 1099).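 Note: score merges 667nm spot fluorescence with signal to noise across triplicate slides; reference of the scale not given here.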 The following applies: higher = more signal.
Assay [13] in a line: small-molecule microarray binders of probe aCHRDL2, primary screen, biochemical, biotinylated probe, 635/667 nm fluorescence (AID 1100). The following applies: higher = more signal.
The nature of assay [14]: splicing luciferase reporter signal modulators, primary screen, spliceosome inhibition project, cell-based, HEK293, splice +/- reporter (AID 1101).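 Note: HEK293 cells carrying a splicing-competent luciferase reporter gene; test concentration not given here.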 The following applies: luminescence, 24 h, higher = more signal, called active from +8 up or from −8 down. In general terms: In a reporter assay the amount or activity of a reporter protein is the signal.
Assay [15] has as its target Fibroblast growth factor 10 (Homo sapiens) (UniProt O15520). Description: FGF10 binders on small-molecule microarrays, primary screen, biochemical, small-molecule microarray, 635 nm fluorescence (AID 1102). The following applies: FGF10 binding, fluorescence 635 nm, higher = more signal.
Assay [16] has as its system glycogen synthase kinase-3 (GSK3A per assay name; protocol says GSK3B). The assay can be described thus: GSK3 binders on small-molecule microarrays, primary screen, biochemical, small-molecule microarray, 635 nm fluorescence, GSK3A (AID 1103). Note: the record names both GSK3A and GSK3B. The following applies: small-molecule microarray binding, fluorescence 635 nm; higher = more signal.
Assay [17] concerns the target Epidermal growth factor receptor (Homo sapiens) (UniProt P00533). The assay can be described thus: EGFR binders on small-molecule microarrays, primary screen, biochemical, small-molecule microarray, 635 nm fluorescence (AID 1104).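 Note: score merges 667 nm emission intensity with spot signal to noise over triplicate slides.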 The following applies: EGFR binding, higher = more signal.
The target in assay [18] is Follistatin-related protein 3 (Homo sapiens) (UniProt O95633). The assay can be described thus: FSTL3 binders on small-molecule microarrays, primary screen, biochemical, small-molecule microarray, 635 nm fluorescence (AID 1105).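 Note: score merges emission near 667 nm and signal to noise per printed spot across three slides.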 The following applies: FSTL3 binding, higher = more signal.
Assay [19] concerns the target Dickkopf-related protein 1 (Homo sapiens) (UniProt O94907). Description: DKK1 binders on small-molecule microarrays, primary screen, biochemical, small-molecule microarray, 635 nm fluorescence scan (AID 1106).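 Note: score merges emission near 667 nm with signal to noise over three replicate slides.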 The following applies: DKK1 binding, higher = more signal.
The subject of assay [20] is Inhibin beta A chain (activin A). Description: INHBA (activin A) binders on microarrays, primary screen, biochemical, small-molecule microarray, 635 nm fluorescence scan (AID 1107).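 Note: mouse activin A protein probed at 4.33 µg/mL on printed slides; score merges bound-protein fluorescence near 667 nm with spot signal-to-noise.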 The following applies: small-molecule microarray binding, higher = more signal.

Chain of Neurogenic locus notch homolog protein 3 (Homo sapiens) (Q9UM47 whole entry, looked up): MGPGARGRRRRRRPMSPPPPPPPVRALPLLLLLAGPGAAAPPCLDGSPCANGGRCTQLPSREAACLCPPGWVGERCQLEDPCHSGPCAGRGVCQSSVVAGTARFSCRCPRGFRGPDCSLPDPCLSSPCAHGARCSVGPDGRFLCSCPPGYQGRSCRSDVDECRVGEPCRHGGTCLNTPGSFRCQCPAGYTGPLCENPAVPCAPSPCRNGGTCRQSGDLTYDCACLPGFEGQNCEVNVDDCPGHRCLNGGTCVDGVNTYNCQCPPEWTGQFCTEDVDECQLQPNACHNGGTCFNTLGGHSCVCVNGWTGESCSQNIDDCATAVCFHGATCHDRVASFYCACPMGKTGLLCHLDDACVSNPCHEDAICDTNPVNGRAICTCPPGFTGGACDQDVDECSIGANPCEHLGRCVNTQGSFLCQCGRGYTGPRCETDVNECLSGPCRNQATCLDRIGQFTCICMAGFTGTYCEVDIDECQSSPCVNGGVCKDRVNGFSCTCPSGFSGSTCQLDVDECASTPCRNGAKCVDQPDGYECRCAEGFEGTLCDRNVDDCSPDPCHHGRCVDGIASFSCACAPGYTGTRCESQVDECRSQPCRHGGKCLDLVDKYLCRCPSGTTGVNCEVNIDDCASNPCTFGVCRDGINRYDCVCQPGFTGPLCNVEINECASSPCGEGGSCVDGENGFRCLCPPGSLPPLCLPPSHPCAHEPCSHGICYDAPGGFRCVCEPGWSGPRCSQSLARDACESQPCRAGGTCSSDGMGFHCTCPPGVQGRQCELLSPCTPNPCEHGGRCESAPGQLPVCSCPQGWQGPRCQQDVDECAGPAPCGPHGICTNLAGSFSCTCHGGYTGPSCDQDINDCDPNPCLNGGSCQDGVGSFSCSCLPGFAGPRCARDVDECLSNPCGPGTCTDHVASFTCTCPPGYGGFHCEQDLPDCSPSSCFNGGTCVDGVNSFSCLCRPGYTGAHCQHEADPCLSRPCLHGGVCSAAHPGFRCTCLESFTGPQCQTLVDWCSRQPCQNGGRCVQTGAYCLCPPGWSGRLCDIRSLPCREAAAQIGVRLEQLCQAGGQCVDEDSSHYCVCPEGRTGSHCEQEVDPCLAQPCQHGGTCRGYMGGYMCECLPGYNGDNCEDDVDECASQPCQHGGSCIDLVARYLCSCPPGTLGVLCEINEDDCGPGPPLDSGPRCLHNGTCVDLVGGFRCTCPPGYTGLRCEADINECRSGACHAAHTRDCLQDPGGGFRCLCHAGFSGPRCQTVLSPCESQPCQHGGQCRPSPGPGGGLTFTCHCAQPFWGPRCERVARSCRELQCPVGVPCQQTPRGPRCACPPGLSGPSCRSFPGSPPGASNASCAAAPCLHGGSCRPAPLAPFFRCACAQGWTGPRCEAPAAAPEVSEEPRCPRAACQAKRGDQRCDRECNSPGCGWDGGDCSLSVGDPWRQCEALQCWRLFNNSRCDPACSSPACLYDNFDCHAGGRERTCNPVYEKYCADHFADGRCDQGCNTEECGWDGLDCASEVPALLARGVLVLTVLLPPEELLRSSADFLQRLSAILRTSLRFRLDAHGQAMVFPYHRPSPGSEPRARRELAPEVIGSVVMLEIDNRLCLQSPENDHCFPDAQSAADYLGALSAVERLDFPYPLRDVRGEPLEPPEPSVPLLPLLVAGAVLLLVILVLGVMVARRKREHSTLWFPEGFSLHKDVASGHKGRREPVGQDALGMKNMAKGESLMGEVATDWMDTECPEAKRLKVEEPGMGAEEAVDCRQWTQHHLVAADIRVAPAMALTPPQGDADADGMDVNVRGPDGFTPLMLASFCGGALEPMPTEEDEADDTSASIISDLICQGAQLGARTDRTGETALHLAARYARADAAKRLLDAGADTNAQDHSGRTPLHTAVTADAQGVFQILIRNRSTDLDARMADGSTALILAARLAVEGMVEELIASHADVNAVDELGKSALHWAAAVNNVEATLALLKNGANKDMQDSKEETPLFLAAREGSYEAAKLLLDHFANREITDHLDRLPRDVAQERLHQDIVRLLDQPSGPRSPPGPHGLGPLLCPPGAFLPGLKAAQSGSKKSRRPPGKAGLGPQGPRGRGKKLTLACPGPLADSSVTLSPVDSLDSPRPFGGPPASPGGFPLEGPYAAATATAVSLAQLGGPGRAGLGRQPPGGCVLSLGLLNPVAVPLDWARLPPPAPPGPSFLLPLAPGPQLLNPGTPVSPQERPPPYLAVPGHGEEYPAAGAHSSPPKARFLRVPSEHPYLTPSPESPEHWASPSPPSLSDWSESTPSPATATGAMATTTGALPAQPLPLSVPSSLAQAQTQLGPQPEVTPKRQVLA
Chain of Fibroblast growth factor 10 (Homo sapiens) (O15520 whole entry, looked up): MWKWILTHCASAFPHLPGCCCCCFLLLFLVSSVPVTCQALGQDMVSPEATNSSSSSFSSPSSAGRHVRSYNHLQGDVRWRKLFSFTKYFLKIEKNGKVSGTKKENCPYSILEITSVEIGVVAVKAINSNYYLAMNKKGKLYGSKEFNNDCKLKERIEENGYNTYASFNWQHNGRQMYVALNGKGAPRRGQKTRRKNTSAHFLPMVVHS
Chain of Epidermal growth factor receptor (Homo sapiens) (P00533 whole entry, looked up): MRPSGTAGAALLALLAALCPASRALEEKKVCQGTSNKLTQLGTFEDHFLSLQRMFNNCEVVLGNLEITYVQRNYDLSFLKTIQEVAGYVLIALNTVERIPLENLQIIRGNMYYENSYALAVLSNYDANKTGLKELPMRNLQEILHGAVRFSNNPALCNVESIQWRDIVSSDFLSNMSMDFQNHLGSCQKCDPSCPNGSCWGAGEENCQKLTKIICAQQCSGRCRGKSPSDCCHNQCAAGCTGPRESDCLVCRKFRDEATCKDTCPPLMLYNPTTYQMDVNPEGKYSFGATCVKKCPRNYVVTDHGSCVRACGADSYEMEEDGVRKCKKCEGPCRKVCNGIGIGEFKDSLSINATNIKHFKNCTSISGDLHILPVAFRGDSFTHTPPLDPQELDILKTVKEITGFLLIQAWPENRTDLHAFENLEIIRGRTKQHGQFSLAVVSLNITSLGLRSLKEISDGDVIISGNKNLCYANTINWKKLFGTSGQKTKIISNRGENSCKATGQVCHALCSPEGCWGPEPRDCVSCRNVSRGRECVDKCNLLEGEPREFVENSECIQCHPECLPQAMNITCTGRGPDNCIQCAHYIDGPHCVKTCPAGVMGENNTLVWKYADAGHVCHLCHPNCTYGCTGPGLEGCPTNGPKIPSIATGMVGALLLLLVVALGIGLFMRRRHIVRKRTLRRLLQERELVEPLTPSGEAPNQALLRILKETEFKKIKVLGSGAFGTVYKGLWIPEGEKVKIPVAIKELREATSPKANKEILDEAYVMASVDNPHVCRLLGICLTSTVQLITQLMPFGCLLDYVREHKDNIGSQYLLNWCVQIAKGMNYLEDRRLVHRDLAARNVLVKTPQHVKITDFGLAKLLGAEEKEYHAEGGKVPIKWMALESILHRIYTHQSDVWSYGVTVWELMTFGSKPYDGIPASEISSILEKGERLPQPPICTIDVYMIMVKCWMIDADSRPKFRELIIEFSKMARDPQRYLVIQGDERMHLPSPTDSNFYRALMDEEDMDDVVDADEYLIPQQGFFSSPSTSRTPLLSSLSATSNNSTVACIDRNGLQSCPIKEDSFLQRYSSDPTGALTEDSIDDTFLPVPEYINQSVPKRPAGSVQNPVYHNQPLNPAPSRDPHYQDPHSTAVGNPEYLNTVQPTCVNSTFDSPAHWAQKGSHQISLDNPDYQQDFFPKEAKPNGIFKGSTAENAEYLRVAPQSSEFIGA
Chain of Follistatin-related protein 3 (Homo sapiens) (O95633 whole entry, looked up): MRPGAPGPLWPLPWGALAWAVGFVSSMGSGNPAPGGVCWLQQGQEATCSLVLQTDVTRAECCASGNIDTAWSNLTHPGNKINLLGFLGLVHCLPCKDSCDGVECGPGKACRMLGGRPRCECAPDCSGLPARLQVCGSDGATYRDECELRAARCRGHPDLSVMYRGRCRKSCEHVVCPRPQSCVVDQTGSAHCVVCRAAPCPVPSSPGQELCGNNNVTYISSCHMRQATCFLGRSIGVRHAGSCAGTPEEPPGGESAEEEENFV
Chain of Torsin-1A-interacting protein 2 (Homo sapiens) (Q8NFQ8 whole entry, looked up): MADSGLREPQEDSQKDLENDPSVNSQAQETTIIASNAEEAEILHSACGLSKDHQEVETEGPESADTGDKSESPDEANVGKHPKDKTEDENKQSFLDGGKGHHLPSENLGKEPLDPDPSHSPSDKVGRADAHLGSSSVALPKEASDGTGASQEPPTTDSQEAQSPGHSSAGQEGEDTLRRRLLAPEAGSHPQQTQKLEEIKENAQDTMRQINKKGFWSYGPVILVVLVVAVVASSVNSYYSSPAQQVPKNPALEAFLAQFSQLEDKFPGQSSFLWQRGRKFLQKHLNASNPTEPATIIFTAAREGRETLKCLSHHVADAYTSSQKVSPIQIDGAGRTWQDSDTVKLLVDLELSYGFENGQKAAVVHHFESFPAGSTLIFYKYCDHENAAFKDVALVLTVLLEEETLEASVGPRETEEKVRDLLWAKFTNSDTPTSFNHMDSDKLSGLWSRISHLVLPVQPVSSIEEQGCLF
Chain of Dickkopf-related protein 1 (Homo sapiens) (O94907 whole entry, looked up): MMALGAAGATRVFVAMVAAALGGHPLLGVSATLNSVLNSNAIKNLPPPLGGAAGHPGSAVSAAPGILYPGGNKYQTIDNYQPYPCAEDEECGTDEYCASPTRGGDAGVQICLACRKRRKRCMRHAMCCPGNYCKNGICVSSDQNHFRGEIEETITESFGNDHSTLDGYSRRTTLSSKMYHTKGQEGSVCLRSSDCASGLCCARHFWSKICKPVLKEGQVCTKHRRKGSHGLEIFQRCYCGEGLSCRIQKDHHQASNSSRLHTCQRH

`CCOc1cc(C(O)C2C=CC3C(=O)N(C)C(=O)C3N2Nc2ccccc2)ccc1O` (stereo not given): the composite z-score in assay [1] was 1.13; in [5], 1.84; in assay [7] it was 0.0258; in assay [8] it was -0.386; in assay [9], 0.679; in assay [10], 0.0439. For the same compound, the composite z-score in [11] came out at 0.764; in assay [12], 0.791; in [13], 0.0692; in assay [15], 0.736; in assay [16] it was 0.57; in assay [17] it was 0.0228. In addition, the composite z-score in assay [18] was 0.0592; in assay [19], -0.329; in assay [20], 0.569. The z-score in assay [2] was 0.921 (inactive); in [3] it was 1.23 (inactive); in assay [4], 1.97 (inactive); in assay [6], -0.0866 (inactive); in [14], 0.719 (inactive).
`CCOC(=O)C1=CC[C@@H](c2cccc(Cl)c2)N(S(=O)(=O)c2ccc(C)cc2)C1`: the composite z-score is 0.335 in assay [1]; 2.54 in assay [5]; 0.0771 in assay [7]; 0.0745 in [8]; 0.126 in assay [9]; -0.0803 in assay [10]. The composite z-score amounted to 0.925 in assay [11]; 0.419 in assay [12]; 0.877 in assay [13]; 0.674 in assay [15]; 0.0076 in [16]; 0.101 in [17]. Besides, the composite z-score was -0.0034 in [18], 0.0677 in assay [19] and 0.539 in [20]. Further, the z-score in [2] was -1.89 (inactive); in assay [3] it was -0.0856 (inactive); in assay [4] it was 0.311 (inactive); in assay [6], -0.363 (inactive); in assay [14], -2.03 (inactive).
For the compound `COCCOC(=O)N1C(=O)[C@@]2(c3cc(C#CC4=CCCCC4)ccc31)[C@H](c1ccccc1OCCO)N1[C@H](c3ccccc3)[C@H](c3ccccc3)OC(=O)[C@H]1[C@@H]2C(=O)Nc1nc2ccccc2s1`, the composite z-score in [1] is 1.29; in [5], 2.66; in assay [7], 0.0274; in assay [8] it was 1.05; in assay [9] it was 1.06; in assay [10], -0.0728. Also, the composite z-score in assay [11] is 1.09; in [12] it was -0.148; in assay [13] it was -0.226; in [15], 1.08; in assay [16], 0.69; in [17], 0.416. Also, the composite z-score amounted to 0.981 in assay [18], 0.506 in assay [19] and 0.936 in assay [20]. For the same compound, the z-score in assay [2] was 0.478 (inactive); in assay [3] it was 0.615 (inactive); in assay [4], 1.29 (inactive); in assay [6], -0.15 (inactive); in [14], -1.62 (inactive).
For `COC(=O)[C@@]1(Cc2ccc(F)cc2)[C@H]2c3cc(C(=O)N(C)C)n(CCc4ccc(O)c(OC)c4)c3C[C@H]2CN1C(=O)c1ccccc1`, the composite z-score in assay [1] is -0.646; in [5], 1.01; in assay [7], 1.42; in assay [8], 0.446; in [9], 0.237; in [10] it was 1.25. The composite z-score in assay [11] amounted to 0.0736; in assay [12], 2.29; in assay [13] it was 0.884; in assay [15] it was 1.05; in assay [16], 0.776; in [17] it was 1.45. For the same compound, the composite z-score worked out at 0.62 in assay [18], 0.399 in assay [19] and 0.366 in assay [20]. Also, the z-score is 0.503 (inactive) in assay [2]; 0.459 (inactive) in assay [3]; 0.689 (inactive) in assay [4]; -0.849 (inactive) in [6]; 0.655 (inactive) in assay [14].
Consider `CN1C(=O)C2C=CC(C(O)C#Cc3ccccc3)N(Nc3ccccc3)C2C1=O` (stereo not given), for which the composite z-score in assay [1] was 1.54; in assay [5], 3.4; in [7], 0.166; in [8], 0.295; in [9] it was 1.03; in [10], 0.199. The composite z-score in assay [11] amounted to 1.58; in [12], 0.932; in assay [13], 0.891; in [15], 1.33; in assay [16], 1.31; in assay [17], 0.56. For the same compound, the composite z-score in [18] is 1.42; in assay [19], -0.184; in assay [20], 0.926. For the same compound, the z-score in [2] was 0.415 (inactive); in assay [3], -1.18 (inactive); in assay [4] it was 1 (inactive); in [6] it was -0.672 (inactive); in assay [14], 1.24 (inactive).
